From PubChem BioAssay (NCATS) come the findings set out here.

Each structure is given as a SMILES string. A number with no mark means an inactive call. Records with an inconclusive call do not appear. Active and inactive are the calls of the source. Calls follow the shape of the dose curve; as a rule, active = well fitted curve in the direction sought with a large enough effect; inconclusive = small, poorly fitted or top-dose-only effect, or another doubt; inactive = no such curve, though single readings can be large; an effect the other way counts as inactive or inconclusive.

Test [1] concerns the target Glutathione peroxidase 1 (Homo sapiens) (UniProt P07203). The test can be described thus: Primary qHTS Assay for Inhibitors of Recombinant Selenoprotein Glutathione Peroxidase 1 (GPX1) (AID 1845191). Also: nearly all actives have a fitted effect of over 65% in size. As to activity, negative = inhibition: % is scaled to controls: 0 for no effect and ±100 for the full control effect. The procedure, abridged:
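NADPH consumption tracked by fluorescence at 340/450 nm between t=0 and t=15 min, room temperature. Final mix: 10 nM GPX1, 100 nM glutathione reductase, 1 mM GSH, 0.5 mM NADPH, 0.5 mM cumene hydroperoxide, 0.01% BSA; 30 min compound–enzyme preincubation.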
Background: In qHTS, concentration-response curves come from the screen itself.

Test [2] deals with Phospholipid hydroperoxide glutathione peroxidase GPX4 (Homo sapiens) (UniProt P36969). The test can be described thus: Primary qHTS Assay for Inhibitors of Recombinant Selenoprotein Glutathione Peroxidase 4 (GPX4) (AID 1845192). Also: nearly all actives have a fitted effect of over 65% in size. As to activity change, negative = inhibition: series mostly up to about 50 µM; % is scaled to controls: 0 for no effect and ±100 for the full control effect. In short, it runs like this:
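NADPH consumption followed by fluorescence at 340/450 nm, t=0 and after 15 min at room temperature. Reaction started with cumene hydroperoxide (0.5 mM final) after 30 min compound–GPX4 preincubation; final 200 nM GPX4, 100 nM GR, 1 mM GSH, 0.5 mM NADPH.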

Test [3] addresses Luciferin 4-monooxygenase (Photinus pyralis) (UniProt P08659). In words: Primary firefly luciferase (FLuc) qHTS assay for identification of artifact compounds. (AID 1845220). Also: nearly all actives have a fitted effect of over 60% in size.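 As to activity change, negative = inhibition: series mostly up to about 54 µM; plate controls were DMSO vehicle for no effect and no enzyme for full effect.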 In short, it runs like this:
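Cell-free, 1536-well qHTS. Buffer pH 7.6 with 0.01% Tween-20 and 0.05% BSA; 10 uM D-luciferin, 10 uM ATP; 10 nM P. pyralis luciferase; luminescence after 5 min.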

Test [4] in a line: Primary fluorescence-based thiol-reactive (MSTI) qHTS assay for identification of artifact compounds. (AID 1845221). Also: nearly all actives have a fitted effect of over 65% in size. Also: potency is read from the fitted curve at half-maximal effect.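 As to activity change, negative = thiol reactive: series mostly up to about 54 µM; thiol-reactive compounds lower the probe fluorescence signal.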 The procedure, abridged:
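qHTS titration of compound; 4 uM MSTI, PBS pH 7.4, 2% DMSO; 1 h RT, dark; fluorescence 525/598 nm; normalized to Acetyl-MSTI and MSTI; 4-parameter Hill fit.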

For test [5], the system named is Nanoluciferase (engineered Oplophorus gracilirostris luciferase). In words: Primary Nanoluciferase (NLuc) qHTS assay for identification of artifact compounds. (AID 1845222).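 Also: series mostly up to about 54 µM; 0% = DMSO and -100% = no enzyme.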 The procedure, abridged:
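Compounds are pinned into diluted (1:55) conditioned medium of NLuc-expressing S16 cells and held 15 min at room temperature protected from light. Nano-Glo substrate follows, and luminescence is read 5 min later.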

A short description of test [6]: Primary redox qHTS assay for identification of artifact compounds. (AID 1845223).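 Also: 0% = DMSO and 100% = reference compound.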 The procedure, abridged:
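Redox-cycling detection via DTT (250 uM final) oxidation coupled to Amplex Red (25 uM)/HRP (250 mU/mL) in HBSS. 15 min preincubation plus 30 min after DTT, room temperature. Ex/Em 525/598 nm; 4-parameter Hill fit against DMSO and 10 uM DA3003.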

Glutathione peroxidase 1 (Homo sapiens), sequence (P07203 whole entry, looked up): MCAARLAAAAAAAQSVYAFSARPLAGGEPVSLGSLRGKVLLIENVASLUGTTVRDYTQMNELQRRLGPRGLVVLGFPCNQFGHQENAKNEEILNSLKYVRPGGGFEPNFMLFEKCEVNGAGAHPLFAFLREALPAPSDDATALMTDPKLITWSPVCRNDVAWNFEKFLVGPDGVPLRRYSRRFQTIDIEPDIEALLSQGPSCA
Phospholipid hydroperoxide glutathione peroxidase GPX4 (Homo sapiens), sequence (P36969 whole entry, looked up): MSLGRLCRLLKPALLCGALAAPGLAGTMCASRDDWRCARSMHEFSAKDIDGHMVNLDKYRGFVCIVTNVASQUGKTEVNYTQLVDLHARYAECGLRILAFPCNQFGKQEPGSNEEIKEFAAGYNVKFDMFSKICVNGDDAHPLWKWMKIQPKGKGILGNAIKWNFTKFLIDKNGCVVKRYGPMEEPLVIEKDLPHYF

On to `c1nc(NC2CCCCCC2)c2cc(CNC[C@H]3CCCO3)sc2n1`, for which the Potency result in test [1], in test [2], in test [3], in test [4], in test [5] and in test [6] was “inactive” throughout.
For `C=C1C[C@]23C[C@H]1CC[C@H]2[C@@]12C=C[C@H](O)[C@@](C)(C(=O)O1)[C@H]2[C@@H]3C(=O)O`, the Potency entry in test [1], in test [2], in test [3], in test [4], in test [5] and in test [6] was “inactive” throughout.
As for `C=C(C)C(C)C1OC23CC4(CO2)C(CCC2C5(C)CCC(OC6OCC(O)C(OC7OC(CO)C(O)C(OC8OCC(O)C(O)C8O)C7O)C6OC6OC(CO)C(O)C6O)C(C)(C)C5CCC24C)C3C(C)(O)C1OC(C)=O` (stereo not given), the Potency entry in test [1] and in test [2] was “inactive” each time. In test [3], the outcome is “inactive [at 11.6 µM]”. In addition, the activity change, negative = thiol reactive in test [4] was 644% [at 11.5 µM]. The activity, negative = inhibition in test [5] is 3.65% [at 11.6 µM]. Besides, the redox activity (% of DA3003) in test [6] was 8.02% [at 11.5 µM].
`C=C1CC[C@@H]2[C@](C)(CC[C@H](O)[C@@]2(C)CCC=C(C)C)[C@@H]1Cc1c[nH]c2ccccc12`: the Potency result in test [1], in test [2], in test [3], in test [4], in test [5] and in test [6] was “inactive” in each case.
Consider `CN1C(=O)c2ccccc2-n2c(nc3ccccc3c2=O)[C@@]12O[C@H]2c1ccccc1`, for which the Potency entry in test [1], in test [2], in test [3], in test [4], in test [5] and in test [6] was “inactive” throughout.
With `COc1cc(/C=C/C(=O)OC2[C@H](O)CC(O)(C(=O)O)C[C@H]2O)ccc1O` (stereo not given in full), the Potency result in test [1], in test [2], in test [3], in test [4], in test [5] and in test [6] was “inactive” each time.
As for `COc1ccc(C(OC2OC(CO)C(O)C(O)C2O)C(C)O)cc1` (stereo not given), the Potency entry in test [1], in test [2], in test [3], in test [5] and in test [6] was “inactive” each time. Moreover, in test [4], the Potency is 14.7 µM (active).
On to `C[C@]12CCC[C@](C)(C(=O)O)C1CCC13C=C(CO)C(CCC12)C3` (stereo not given in full), for which the Potency result in test [1], in test [2], in test [3], in test [4], in test [5] and in test [6] was “inactive” each time.
Take `C=C[C@H]1[C@H](O[C@@H]2O[C@H](CO)[C@@H](O)[C@H](O)[C@H]2O)OC=C2C(=O)OCC[C@]21O`: the Potency entry in test [1], in test [2], in test [3], in test [5] and in test [6] was “inactive” in each case. The Potency in test [4] was 11.7 µM (active).
As for `Cc1ncc([N+](=O)[O-])n1CC(O)CN1CCOCC1` (stereo not given), the Potency entry in test [1], in test [2], in test [3], in test [4], in test [5] and in test [6] was “inactive” throughout.
With `Nc1ccn([C@@H]2C(F)=C(CO)[C@@H](O)[C@H]2O)c(=O)n1`, the Potency entry in test [1], in test [2], in test [3], in test [4], in test [5] and in test [6] was “inactive” throughout.
Consider `COc1cc(/C=C/C(=O)OC2CC(C)=C(C(=O)O)/C2=C/CO[C@@H]2O[C@H](CO)[C@@H](O)[C@H](O)[C@H]2O)ccc1O` (stereo not given in full), for which the Potency result in test [1], in test [2], in test [3], in test [5] and in test [6] was “inactive” in each case. In addition, in test [4], the Potency is 4.12 µM (active).
Take `C=CC(C)(O)CC/C=C(/C)C(=O)OC1C(OC2OCC(OC3OC(CO)C(O)C(O)C3O)C(OC3OCC(O)C(OC4OC(C)C(O)C(O)C4O)C3O)C2O)COC(OC(=O)C23CCC(C)(C)CC2C2=CCC4C5(C)CCC(OC6OC(CO)C(OC7OC(CO)C(O)C(OC8OCC(O)C(O)C8O)C7O)C(O)C6O)C(C)(C)C5CCC4(C)C2(C)CC3O)C1O` (stereo not given): the results for the activity, negative = inhibition in test [1] and in test [5] were -7.71% [at 9.52 µM] and 2.49% [at 6.45 µM], respectively. Further, the outcome in test [2] is “inactive [at 9.73 µM]”. For the same compound, the activity change, negative = inhibition in test [3] was 3.07% [at 6.45 µM]. The activity change, negative = thiol reactive in test [4] was 146% [at 6.41 µM]. For the same compound, the redox activity (% of DA3003) in test [6] is 3.8% [at 6.41 µM].
Turning to `COC(=O)[C@H](OC(C)=O)[C@H]1C(C)(C)C(=O)[C@H]2CC3=C4CC(=O)O[C@@H](c5ccoc5)[C@]4(C)CCC3[C@@]1(C)C2=O` (stereo not given in full), the Potency entry in test [1], in test [2], in test [3], in test [4], in test [5] and in test [6] was “inactive” throughout.
On to `CCOC(=O)[C@H](CCc1ccccc1)CC1(C(=O)N[C@H]2CCc3ccccc3N(CC(=O)O)C2=O)CCCC1`, for which the Potency result in test [1], in test [2], in test [3], in test [4], in test [5] and in test [6] was “inactive” throughout.
`CC1=CC(=O)CC(C)(CO[C@@H]2O[C@H](CO)[C@@H](O)[C@H](O)[C@H]2O)C1(O)/C=C/C(C)=C/C(=O)O` (stereo not given in full): the Potency entry in test [1], in test [2], in test [3], in test [5] and in test [6] was “inactive” each time. Besides, the Potency in test [4] was 13 µM (active).
Regarding `O=C(O)C[C@H]1CCC(=O)[C@@H]1C/C=C\CCOC1OC(CO)C(O)C(O)C1O` (stereo not given in full), the Potency result in test [1], in test [2], in test [3], in test [5] and in test [6] was “inactive” in each case. Besides, in test [4], the Potency is 7.36 µM (active).
Take `Cc1ccc(C(=O)Nc2ccc(Oc3cc4cnn(C)c4cc3-c3cn[nH]c3)c(F)c2)c(=O)n1-c1ccc(F)cc1`: the Potency result in test [1], in test [2], in test [3], in test [4], in test [5] and in test [6] was “inactive” each time.
`O=C(O)c1n[nH]c2c1C[C@H]1C[C@@H]21`: the Potency entry in test [1], in test [2], in test [3], in test [4], in test [5] and in test [6] was “inactive” throughout.
Turning to `OCC1OC(Oc2cc(O)c3c(c2)OC(c2ccc(O)cc2)C(O)C3)C(O)C1O` (stereo not given), the Potency entry in test [1], in test [2], in test [3], in test [4], in test [5] and in test [6] was “inactive” in each case.
